# Screening data from PubChem BioAssay.
# Rv3671c protease – inhibits the M. tuberculosis serine protease Rv3671c; P9WHR9; inhibition, % at 5.96 µM; 0.048% of 320,000 active; in the data active = inhibition above about 38%;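 also: extracellular domain of Rv3671c used as enzyme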
# Mtb bLac sens – beta-lactam sensitization of Mtb H37Rv; M. tuberculosis H37Rv growth with meropenem, percent inhibition; inhibition, % at 25 µM; 0.27% of 330,000 active; AID 434955; call rule not given here;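 also: growth measured after seven days incubation then overnight dye step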
# Mtb FBA inh – inhibits M. tuberculosis FBA enzyme; P9WQA3; purified M. tuberculosis FBA, fluorescence read-out; inhibition, % at 1 µM; 2.3% of 360,000 active; AID 588726
# GDH-TPI counter-1 – counter-screen for M. tuberculosis FBA inhibitors: GDH-TPI coupled enzymes | GDH-TPI coupled enzyme counterscreen, NADH absorbance | inhibition, % at 4.8 µM | 1.2% of 360,000 active; in the data active = inhibition above about 30%
# UGM FP inh – Mtb UDP-galactopyranose mutase inhibition | purified UGM, fluorescence polarization probe displacement | inhibition, % at 10 µM | 0.06% of 320,000 active | AID 504406; in the data active = inhibition above about 10%, passing the limit was not always enough
# Target sequence (P9WIQ1 whole entry, looked up): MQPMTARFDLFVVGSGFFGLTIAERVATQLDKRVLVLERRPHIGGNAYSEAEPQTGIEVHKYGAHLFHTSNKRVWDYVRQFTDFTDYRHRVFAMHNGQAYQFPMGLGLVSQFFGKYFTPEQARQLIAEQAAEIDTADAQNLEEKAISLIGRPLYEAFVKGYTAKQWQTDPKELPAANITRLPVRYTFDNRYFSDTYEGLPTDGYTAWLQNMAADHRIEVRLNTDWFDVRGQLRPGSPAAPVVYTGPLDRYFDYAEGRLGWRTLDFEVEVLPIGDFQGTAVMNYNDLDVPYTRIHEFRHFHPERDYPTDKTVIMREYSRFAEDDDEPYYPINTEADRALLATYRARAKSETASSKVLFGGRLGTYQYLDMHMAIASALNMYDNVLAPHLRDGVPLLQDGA
# Mtb FBA inh conf – confirmation of M. tuberculosis fructose-bisphosphate aldolase inhibitors; 78% of 5,600 active; shares compounds with Mtb FBA inh; inhibition, % at 1 µM; AID 651616; purified M. tuberculosis FBA, fluorescence read-out
# GDH-TPI counter-2 – GDH-TPI inhibition counter-screen for FBA inhibitors | inhibition, % at 1 µM | 81% of 5,600 active | shares compounds with Mtb FBA inh | GDH-TPI coupled enzyme counterscreen, fluorescence; in the data active = inhibition above about 10%
# GDH-TPI dose – counter-screen for M. tuberculosis FBA inhibitors: GDH-TPI dose response | shares compounds with Mtb FBA inh | 79% of 170 active | AID 652145 | GDH-TPI coupled enzyme assay, fluorescence, artifact counterscreen | IC50, µM; call rule not given here
# Hits are given with their value; i = inactive; ? = inconclusive; nt = not tested or not shown; + = active, no number. This is a sample that favours compounds with a hit; in the whole collection about 3.5% have one here. Rule as the data show it, unless noted: active = inhibition above about 27%; inactive = the rest.
SMILES,Rv3671c protease,Mtb bLac sens,Mtb FBA inh,GDH-TPI counter-1,UGM FP inh,Mtb FBA inh conf,GDH-TPI counter-2,others
CCCCN(C(=O)c1ccc2c(c1)OCCO2)c1c(N)n(CC(C)C)c(=O)[nH]c1=O,i,i,i,i,nt,nt,nt,
Cc1noc(C)c1S(=O)(=O)N1CCCC(C(=O)NCCC2=CCCCC2)C1 (stereo not given),i,i,i,i,i,nt,nt,
Cc1cnc(CNC(=O)c2ccc3sc([C@H]4C[C@H](O)[C@@H](CO)O4)nc3c2)cn1,nt,nt,i,i,nt,nt,nt,
CCc1ccc2c(CC(=O)Nc3cccc(S(=O)(=O)N4CCOCC4)c3)coc2c1,i,i,i,i,i,nt,nt,
Cc1ccc2c(CN3CCCCC3)cc(=O)oc2c1,i,i,i,i,i,nt,nt,
CCc1cc(=O)oc2cc(C)cc(OCC(=O)N3CCC(C(=O)O)CC3)c12,i,i,76.0,i,i,120.9,108.9,
CC(=O)C1=C(S(=O)(=O)c2ccc(C)cc2)CS(=O)(=O)C1,nt,nt,i,i,nt,nt,nt,
COc1ccc(/C=C/c2c(-c3cccc(C)c3)oc3ccc(N4CCOCC4)cc23)cc1,i,i,35,i,i,103,98,
COc1cc(OC)cc(C(=O)Nc2cccc3ccccc23)c1,i,i,i,i,i,nt,nt,
Cc1ccc(C2=NNC(c3cccc(F)c3)S2)cc1 (stereo not given),i,i,i,i,i,nt,nt,
Cc1ccc(OCC(=O)NC2CC(C)(C)NC(C)(C)C2)cc1C,i,i,i,i,i,nt,nt,
Cc1ccccc1-n1ncc(C(C)NC(=O)c2ccccc2)c1C (stereo not given),i,i,i,i,i,nt,nt,
COc1cc(/C=N/NC(=O)CSCc2ccc([N+](=O)[O-])cc2)cc(OC)c1OC,i,?,i,i,i,nt,nt,
O=C(O)CCNc1ccc(NCCC(=O)O)c2c1C(=O)c1ccccc1C2=O,i,i,90.1,i,i,i,i,
O=C(NN=C1CCCC1)c1cc(Cl)cc(Cl)c1O,i,i,41,i,i,70,61,
CCCc1cc(=O)oc2cc(C)cc(OCC(=O)N3CCC(C(N)=O)CC3)c12,i,i,39.1,i,i,85.5,80.9,
O=C(C1CCN(C2CCN(C/C=C/c3ccccc3)CC2)CC1)N1CCOCC1,i,i,i,i,i,nt,nt,
Cc1cc(OCC(=O)N[C@@H](Cc2c[nH]c3ccccc23)C(=O)O)c2c(C)c(C)c(=O)oc2c1,i,i,i,i,i,nt,nt,
COc1ccccc1N1CCN(C(=O)COc2cc(C)cc3oc(=O)cc(C)c23)CC1,i,i,i,i,i,nt,nt,
CN(C)CCNC(=O)c1cccc2[nH]c(-c3ccncc3)nc12,nt,nt,35,i,nt,i,20,
Nc1nccnc1C(=O)OCC(=O)NC1CCCc2ccccc21 (stereo not given),i,i,95,i,i,110,97,
CCCCN(CC)CCNC(=O)c1cc2c(-c3ccc(Cl)cc3)nn(C)c2s1,i,i,77,i,i,i,i,
Cc1c(Cc2ccccc2)c(=O)oc2cc(OCc3nn[nH]n3)ccc12,i,i,83,i,i,i,i,
CC(C)CNc1ncnc2c1sc1nc(N3CCOCC3)c3c(c12)CC(C)(C)OC3,i,i,i,i,i,nt,nt,
CC1CN(C(=O)COC(=O)c2ccc(F)cc2Cl)CC(C)O1 (stereo not given),i,i,i,i,i,nt,nt,
SMILES,Rv3671c protease,Mtb bLac sens,Mtb FBA inh,GDH-TPI counter-1,UGM FP inh,Mtb FBA inh conf,GDH-TPI counter-2,others
CCCc1cc(=O)oc2cc(OCC(=O)N3CCC(C(=O)O)(c4ccccc4)CC3)ccc12,i,i,76.2,i,i,101.4,81.3,
Cc1ccc(C(=O)Nc2ccc3nccnc3c2)cc1,i,i,37,i,i,44,36,
CC(=O)Nc1cccc(CNCc2cccc(NC(C)=O)c2)c1,i,i,i,i,i,nt,nt,
CCCCc1cc(=O)oc2cc(OCC(=O)NCC3CCC(C(=O)O)CC3)ccc12 (stereo not given),i,i,i,i,i,nt,nt,
Cc1ccc2nc(-c3ccc(NC(=O)CSc4nc(N)cc(=O)[nH]4)cc3)sc2c1,i,i,36.5,i,i,72.5,42.5,
CN(C)C(=O)Oc1ccc(-c2cn3cc(C(F)(F)F)ccc3n2)cc1,i,i,34.2,i,i,70.0,58.5,
CCC(=O)Nc1cccc(C2=NN(c3ccccc3)C(c3ccc(OC)cc3)C2)c1 (stereo not given),i,i,77,i,i,104,69,
COc1ccc2c(CN3CCCC3)cc(=O)oc2c1,nt,nt,36.1,nt,nt,i,i,GDH-TPI dose=5.07
O=C(NCc1cccnc1)c1cnn2ccccc12,i,i,30.1,i,i,192.5,140.4,
COCCn1ccc2c(OCC(=O)Nc3ccccc3OC)cccc2c1=O,i,i,i,i,nt,nt,nt,
Cc1cc(=O)oc2cc(OCC(=O)OCC(=O)Nc3ccc(C(C)C)cc3)ccc12,i,i,29,i,i,86,69,
O=C(CCNS(=O)(=O)c1ccccc1C(F)(F)F)N1CCN(S(=O)(=O)c2cccc(F)c2)CC1,i,i,i,i,i,nt,nt,
Cc1ccc(CNC(=O)c2ccccc2NS(C)(=O)=O)cc1,i,i,37.8,i,i,+,+,
Cc1ccc2nc3nc(NCC4CCCO4)c(C(=O)NC4CCCCC4)cc3c(=O)n2c1 (stereo not given),i,i,nt,nt,i,nt,nt,
N#Cc1cccc(NC(=O)Cn2cnc(S(=O)(=O)N3CCCC3)c2)c1,i,i,i,i,i,nt,nt,
COc1ccc(S(=O)(=O)Nc2c(NC3CCCCC3)c3ccccc3oc2=O)cc1Cl,i,i,29,i,i,+,+,
CCc1nnc(N/N=C/c2cc(Br)c(O)cc2O)n1N,i,i,i,i,i,nt,nt,
CCN(CC)C(=O)c1ccccc1NS(C)(=O)=O,i,i,i,i,i,nt,nt,
COc1ccc(C2CC(c3ccccc3)=NN2C(=O)c2ccc(F)cc2)cc1 (stereo not given),i,i,i,i,i,nt,nt,
CSC1SCC2C(=O)N(C)C(C(C)C)C(=O)OCC(NC(=O)c3cnc4ccccc4n3)C(=O)NC(C)C(=O)N(C)C1C(=O)N(C)C(C(C)C)C(=O)OCC(NC(=O)c1cnc3ccccc3n1)C(=O)NC(C)C(=O)N2C (stereo not given),nt,nt,i,i,nt,nt,nt,
CCOc1ccc(C(C#N)N2CCOCC2)cc1OC (stereo not given),i,i,i,i,i,nt,nt,
O=c1[nH]c(NCCO)nc2c1C1(CCCCC1)Cc1ccccc1-2,i,i,97.7,i,i,i,i,
COC(=O)CCSCC(=O)N1N=C(c2ccc(OC)cc2)CC1c1cccc(OC)c1OC (stereo not given),i,i,i,i,i,nt,nt,
CCOc1ccc2nc(NCCCNS(=O)(=O)c3ccccc3)c(C#N)cc2c1,i,i,36.6,i,i,98.4,64.1,
CCCn1nc2cc(C(=O)NCc3ccc(OC(F)(F)F)cc3)ccc2c1OCC,i,i,37,i,i,102,81,
